{"source": "ChEMBL document CHEMBL3988442", "about": "“University of Dundee, Small-Polar-MMV Screening Library” (2021)", "note": "Hit rate of the full screen: of about 53,000 compounds, about 900 (1.7%) showed an effect of 50% or more. The sample holds strong results, similar compounds and a random draw of the others, so the mix is not that of the screen."}
{"tested_on": "Mycobacterium tuberculosis", "test": "Cornell - Phenotypic assay to identify agents that inhibit growth of Mycobacterium tuberculosis", "format": "functional", "set-up": "scale not given: direction of the effect not stated beside the values", "settings": "10 mM as filed; unlikely as a test dose", "units": {"Percent Effect": "%"}}
{"smiles": "COC(=O)COn1c(SC(C)C)nc2ccccc2c1=O", "Percent Effect": 75.74}
{"smiles": "Cc1nn2c(N3CCC(C(N)=O)CC3)cc(-c3ccccc3)nc2c1C", "Percent Effect": 21.25}
{"smiles": "Cn1cc(CN2CCC(c3cc(COc4ccc(Cl)cc4)[nH]n3)C2)cn1", "note": "(configuration not stated)", "Percent Effect": 8.733}
{"smiles": "Cc1cc(C(=O)NC2CCN(CC(N)=O)CC2)nn1C(C)(C)C", "Percent Effect": 11.5}
{"smiles": "CCC(=O)N1CCCCC1c1nc(CN(C)C(C)=O)cc(N(C)C)n1", "note": "(configuration not stated)", "Percent Effect": 49.36}
{"smiles": "CCN(CC1CCCO1)C(=O)Nc1ccc(OC)c(C)c1", "note": "(configuration not stated)", "Percent Effect": 29.95}
{"smiles": "Oc1cc(C2CCCCN2Cc2cccs2)nc(-c2ccccn2)n1", "note": "(configuration not stated)", "Percent Effect": 21.14}
{"smiles": "CS(=O)(=O)N1CCO[C@@H]2CN(C(=O)C3CC(F)(F)C3)C[C@@H]2C1", "Percent Effect": -22.45}
{"smiles": "CCc1ccc(NC(=O)N2C[C@H]3C[C@H](C(=O)N4CCCC4)[C@@H](C2)O3)cc1", "Percent Effect": -25.04}
{"smiles": "Cc1nc(C)n(CC2CCCN2CCCc2nc3ccccc3o2)n1", "note": "(configuration not stated)", "Percent Effect": 0.1227}
{"smiles": "Cc1cc(F)ccc1N1CCC(N2C[C@@H](C)[C@@](C)(O)C2)CC1", "Percent Effect": 57.75}
{"smiles": "COc1cccc(OC2CN(C(=O)c3c(C)noc3C)C2)c1", "Percent Effect": 10.7}
{"smiles": "CCc1noc(C(C)N2CCN(CC(C)C)CC2)n1", "note": "(configuration not stated)", "Percent Effect": -14.43}
{"smiles": "Cc1cc(C(=O)NCCN2CCCc3ccccc32)[nH]n1", "Percent Effect": -6.129}
{"smiles": "O=C(NCCO)Nc1cnc2cc(Cl)ccc2c1O", "Percent Effect": 103.7}
{"smiles": "Cc1cc(N[C@H]2CCCN(Cc3ccccc3)C2)n2nc(C)cc2n1", "Percent Effect": -6.549}
{"smiles": "COc1cc2c(cc1CN1CCC3(CCCN(C)C3=O)C1)OCCO2", "note": "(configuration not stated)", "Percent Effect": 14.22}
{"smiles": "CC1c2cccn2CCN1C(=O)CCc1nc(-c2ccccc2)no1", "note": "(configuration not stated)", "Percent Effect": 50.68}
{"smiles": "CC(=O)N1CCCC1c1nc(C)c2c(n1)N(Cc1ccccn1)CCC2", "note": "(configuration not stated)", "Percent Effect": -10.82}
{"smiles": "Cn1cc(CC2CCN(C(=O)NCCc3cccc(O)c3)C2)cn1", "note": "(configuration not stated)", "Percent Effect": 9.063}
{"smiles": "O=C(COc1ccc(-c2ccccc2)nc1)NCC1CC1", "Percent Effect": 18.89}
{"smiles": "CCNc1ncc(C(=O)NCc2ccc(F)c(C(F)(F)F)c2)cn1", "Percent Effect": -33.7}
{"smiles": "COCCN(Cc1ccco1)Cc1nc(-c2ccsc2)no1", "Percent Effect": -23.17}
{"smiles": "Cc1noc(-c2c[nH]nc2C2CCCN2C(=O)c2ccccc2)c1C", "note": "(configuration not stated)", "Percent Effect": -2.6}
{"smiles": "COCCNC(=O)Cn1c(-c2ccco2)cc2cccnc21", "Percent Effect": 49.86}
{"smiles": "CC(C)N1CC2(CCCN(c3ccnc4ccccc34)C2)CCC1=O", "note": "(configuration not stated)", "Percent Effect": 17.47}
{"smiles": "CC(C)NC1CCN(CCc2ccc3c(c2)CCO3)CC1", "Percent Effect": 56.74}
{"smiles": "CC(C(N)=O)N1CCN(c2ncc(Cl)cn2)CC1", "note": "(configuration not stated)", "Percent Effect": -8.902}
{"smiles": "CCc1cccc2c(CC(=O)N(C)CCN(C)C)c(C)[nH]c12.O=C(O)CC(O)(CC(=O)O)C(=O)O", "Percent Effect": 51.84}
{"smiles": "CNc1cc(-c2cccc(CN)c2)c2cc[nH]c2n1", "Percent Effect": 80.74}
{"smiles": "CC1c2ncc(COCC3CC3)n2CCN1C(=O)c1ccn(C)n1", "note": "(configuration not stated)", "Percent Effect": 14.69}
{"smiles": "CCn1ncnc1C1CC(=O)NCc2nc(N3CCOCC3)sc21", "note": "(configuration not stated)", "Percent Effect": 3.2}
{"smiles": "CCOc1cccc(CCNC(=O)Cc2ccn[nH]2)n1", "Percent Effect": -3.182}
{"smiles": "Br.Cc1ccc(C(=O)CN(C2=NCCCCC2)c2ccccc2)cc1", "Percent Effect": 29.09}
{"smiles": "O=C(NCc1ccco1)[C@H]1COC[C@H]2CN(Cc3ccoc3)C[C@H]21.O=C(O)C(F)(F)F", "Percent Effect": -10.46}
{"smiles": "COc1ccc(NC(=O)CCn2nc(-c3cccs3)oc2=O)cc1OC", "Percent Effect": -4.295}
{"smiles": "CC(C)(C)NS(=O)(=O)c1cc(NC(=O)C2CC2)ccc1F", "Percent Effect": 50.55}
{"smiles": "OCCCN(CCn1cncn1)c1ccccc1", "Percent Effect": -44.33}
{"smiles": "O=C(CCn1c(C(F)F)cc2cccnc21)NC1CCCC1", "Percent Effect": -12.05}
{"smiles": "O=C(c1ccncn1)N1C[C@H]2CCC[C@@]2(COCC2CCOCC2)C1", "Percent Effect": 2.154}
{"smiles": "c1ccc(COC2CCN(c3cncc(-n4cccn4)n3)CC2)cc1", "Percent Effect": 60.34}
{"smiles": "CC(C)NC(=O)[C@H]1CN(Cc2ccccc2)C[C@@H]1C(=O)c1ccccc1", "Percent Effect": 38.41}
{"smiles": "O=C(NCCc1cc(N2CCOCC2)nc(N2CCCC2)n1)C1CC1", "Percent Effect": 50.32}
{"smiles": "Cc1n[nH]c(C)c1-c1nccnc1CC1CCN(C(C)C)CC1", "Percent Effect": -33.1}
{"smiles": "Cc1ccc(CN2CCN(c3ccc(F)cn3)CC2=O)cc1C", "Percent Effect": 39.83}
{"smiles": "c1cc(-c2n[nH]cc2-c2ccnc(N3CCCC3)n2)ccn1", "Percent Effect": 22.12}
{"smiles": "COCCO[C@H]1CCN(C(=O)c2cccnc2)[C@H]1Cc1cnn(C)c1.O=C(O)C(F)(F)F", "Percent Effect": 12.42}
{"smiles": "CC(=O)N1CCCC1c1nc(CN(C)C(=O)C(C)C)cc(N(C)C)n1", "note": "(configuration not stated)", "Percent Effect": 52.18}
{"smiles": "CCN(Cc1ccco1)C(=O)c1cc(OC)c2c(c1)OCCO2", "Percent Effect": 11.52}
{"smiles": "Cn1cc(CN2CCOC3(CCCN(c4cccc(F)c4)C3)C2)cn1.O=C(O)C(F)(F)F.O=C(O)C(F)(F)F", "note": "(configuration not stated)", "Percent Effect": -3.324}
{"smiles": "Cn1cc(CNC2CCCOc3c(Cl)cccc32)cn1", "note": "(configuration not stated)", "Percent Effect": 11.42}
{"smiles": "CN(C)Cc1cc(C2CCCCN2S(=O)(=O)c2cccc(Cl)c2)nn1C.Cl", "note": "(configuration not stated)", "Percent Effect": 9.135}
{"smiles": "Cc1cc(C)cc(OCCCn2nc3ccccn3c2=O)c1", "Percent Effect": 34.72}
{"smiles": "CCCc1cnc(C)nc1N1CCC(Cn2cc(CN(C)C)nn2)CC1", "Percent Effect": 18.6}
{"smiles": "CC(C)CCc1noc(C[S+]([O-])CC(=O)NCc2ccccc2)n1", "note": "(configuration not stated)", "Percent Effect": -9.037}
{"smiles": "CNC(=O)c1sc2ccccc2c1C1CCN(c2cc(C)nc(C)n2)C1", "note": "(configuration not stated)", "Percent Effect": -31.24}
{"smiles": "Cc1cccnc1NCCNC(=O)c1cnc(-c2cccs2)nc1O", "Percent Effect": 19.3}
{"smiles": "COc1ccc(NC(=O)Cn2nc(C)c(C)cc2=O)cc1Cl", "Percent Effect": 14.09}
{"smiles": "COc1ccc(CNC(C)c2cccc(Cl)c2)c(OC)c1OC", "note": "(configuration not stated)", "Percent Effect": -6.089}
{"smiles": "CN1CCOC(CNCC(=O)NCCc2ccc3c(c2)OCCO3)C1", "note": "(configuration not stated)", "Percent Effect": -19.13}
{"smiles": "Cn1cc(C2CCCN2C(=O)c2cn(-c3ccccc3)nn2)cn1", "note": "(configuration not stated)", "Percent Effect": -26.03}
{"smiles": "CN(CC(=O)NCc1ccccn1)C1CCCN(c2cccnn2)C1", "note": "(configuration not stated)", "Percent Effect": -22.52}
{"smiles": "O=C(CC1CC1)NC[C@]12COC[C@H]1CN(c1ncccn1)C2.O=C(O)C(F)(F)F", "Percent Effect": 0.6787}
{"smiles": "CCCc1nc(NC2(COC)CCCC2)c2cnn(C)c2n1", "Percent Effect": 21.48}
{"smiles": "COc1ccc(CN2C[C@@H]3CC[C@H](C2)N(S(C)(=O)=O)C3)cc1", "Percent Effect": -9.044}
{"smiles": "Cl.O=C(NCCn1nc(C2CCNC2)c2cccnc21)c1ccccn1", "note": "(configuration not stated)", "Percent Effect": -9.907}
{"smiles": "CC[C@@H]1N(Cc2ccsc2)CCC[C@]12CCC(=O)N2CCOC.O=C(O)C(F)(F)F", "Percent Effect": 13.62}
{"smiles": "COC(=O)CC(c1ccc(OC)c(OC)c1OC)c1c(O)n[nH]c1C", "note": "(configuration not stated)", "Percent Effect": 39.76}
{"smiles": "Cc1nnc(N2CC[C@H](OCC3CC3)[C@@H](Cc3ccccc3)C2)s1.O=C(O)C(F)(F)F", "Percent Effect": 73.55}
{"smiles": "CN(C(=O)C1(C#N)CCCCC1)c1nccs1", "Percent Effect": 17.67}
{"smiles": "O=C(CC1CCCC1)N1CCC(c2cc3ncccc3c(O)n2)CC1", "Percent Effect": -42.1}
{"smiles": "Cc1cc(C)n(C2CCN(S(=O)(=O)N3CCOCC3)CC2)n1", "Percent Effect": -10.91}
{"smiles": "COc1cccc(-c2nc(C)c(C(=O)N[C@H](CO)CCSC)s2)c1", "Percent Effect": 3.237}
{"smiles": "OCC(CO)N1CCCC(Cc2ccnc(Nc3ccccn3)c2)C1", "note": "(configuration not stated)", "Percent Effect": 10.34}
{"smiles": "COc1cccc(CC(C)NC(=O)NCc2ccn(C)c2)c1", "note": "(configuration not stated)", "Percent Effect": 85.29}
{"smiles": "CCC(C)NC(=O)c1coc(COc2cccc(F)c2)n1", "note": "(configuration not stated)", "Percent Effect": 60.97}
{"smiles": "Cc1cnc(NS(=O)(=O)c2ccccc2)s1", "Percent Effect": 18.01}
{"smiles": "O=C(NCc1ccncc1)N1CC(Cc2ccccc2F)C1", "Percent Effect": 8.731}
{"smiles": "O=C(N[C@H]1CN(c2nc(CO)cs2)C[C@@H]1C1CC1)C1CCCCC1", "Percent Effect": 56.52}
{"smiles": "O=C1CCC2(CCN(Cc3ccsc3)CC2)N1Cc1ccccc1", "Percent Effect": 26.5}
{"smiles": "COc1cccc(/C=C/CCN2CCN(S(C)(=O)=O)CC2)c1", "Percent Effect": 79.58}
{"smiles": "Cc1nn(Cc2ccc(F)cc2)c2[nH]nc(N)c12", "Percent Effect": 41.44}
{"smiles": "CCOc1cccc(COC(=O)c2cscn2)n1", "Percent Effect": 94.28}
{"smiles": "COc1ccc(C2CN(c3cc(C)ncn3)CCN2C(C)=O)cc1", "note": "(configuration not stated)", "Percent Effect": -53.77}
{"smiles": "CCCn1nccc1C(=O)Nc1nc(C)c(C)s1", "Percent Effect": 63.52}
{"smiles": "CC(C)CCNc1nc(C(=O)NC2CC2)cs1", "Percent Effect": 44.5}
{"smiles": "Cn1ccc(C(=O)N2CCCC(c3cc4cccnc4c(O)n3)C2)n1", "note": "(configuration not stated)", "Percent Effect": -16.1}
{"smiles": "COc1ccc(CCN(C)C(=O)c2cc(C(C)=O)c[nH]2)cc1OC", "Percent Effect": -7.568}
{"smiles": "CCN1CCN(C(=O)c2cc(-c3ccc(C)o3)n[nH]2)[C@H]2CS(=O)(=O)C[C@H]21", "Percent Effect": -0.2092}
{"smiles": "CCN(CC)CCCNCc1cc2cc(C)ccc2[nH]c1=O", "Percent Effect": 4.422}
{"smiles": "CCn1nc(C)c2nc(C)nc(NCCc3ccccc3)c21", "Percent Effect": 18.42}
{"smiles": "Cc1noc(CCCC(=O)NCCc2cc3ccccc3[nH]2)n1", "Percent Effect": 55.01}
{"smiles": "COc1ccc(C)cc1CN1CCC(c2cc3ncccc3cn2)CC1.Cl", "Percent Effect": 102.1}
{"smiles": "O=C(O)C(F)(F)F.O=C(O)C(F)(F)F.O=C(O)C(F)(F)F.c1cnc(NC[C@H]2OC[C@@H]3CCN(Cc4cccnc4)C[C@@H]32)nc1", "Percent Effect": 43.57}
{"smiles": "Cc1cn([C@@H]2CC3(CCNCC3)OC[C@@]2(C)O)c(=O)[nH]c1=O", "Percent Effect": 56.73}
{"smiles": "CC(=O)N1CCCC(c2nccnc2Nc2nc(C)cc(C)n2)C1", "note": "(configuration not stated)", "Percent Effect": -9.848}
{"smiles": "CC(C)Nc1nc2c(s1)C(=O)CN(CC1CC1)C2", "Percent Effect": -4.506}
{"smiles": "CCc1cc(C(=O)N2CCC(c3cc4ncccc4cn3)CC2)no1", "Percent Effect": -43.86}
{"smiles": "Cc1ccc(-n2cnnn2)cc1NCC(=O)Nc1ccccc1Cl", "Percent Effect": 6.921}
{"smiles": "CS(=O)(=O)N1CCCC1C(=O)Nc1cnc2n1CCCC2", "note": "(configuration not stated)", "Percent Effect": 9.053}
{"smiles": "CCN(CC1CCCN(CCc2cccc(OC)c2)C1)C(=O)CCSC", "note": "(configuration not stated)", "Percent Effect": -29.92}
{"smiles": "CCOC(=O)C(C)NC(=O)CCc1ccc(F)cc1", "note": "(configuration not stated)", "Percent Effect": 12.11}
